Source: PubChem BioAssay AID1063 (University of Pittsburgh Molecular Library Screening Center, 2008)
Hit rate of the full screen: of about 200,000 compounds, about 18,000 (9%) were called active. The entries come from a sample that favours actives as a whole. Values without a mark were called inactive. Cut-off read from the data, not from the text of the source: active = inhibition above about 50%; inactive = the rest.

experiment: Leishmania major promastigote growth inhibition, primary screen (AID 1063); settings: Leishmania major promastigotes, resazurin fluorescence viability; at 10 µM; hits give high values;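 note: promastigotes grown with compound for 44 hours at 28 °C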

Compound | inhibition
Cc1ccc2[nH]c(=O)c(CN(CCCN(C)C)C(=O)Nc3cccc(Cl)c3)cc2c1 | 93.2% (active)
O=C(CNC(=O)c1cc2c(s1)CCC2)Nc1ccccc1Br | -6.67%
COc1ccc(NC(=O)NC2CC3CCCC(C2)N3Cc2ccccc2)cc1 (stereo not drawn) | 66.9% (active)
COc1ccc(/C=N/NC(=O)CNC(=O)c2ccc(S(=O)(=O)N3CCCC3)cc2)c(OC)c1 | 28.7%
COc1ccc(CN2CCCC(C(=O)c3ccc(Cl)cc3)C2)cc1Cn1cncn1 (stereo not drawn) | 32%
CCc1nc2ccccc2c(C(=O)NCc2ccc(OC)cc2)c1C | -2.62%
CC(C)C(=O)Nc1c(O)c2ccccc2[nH]c1=O | -11.4%
CSc1nc2c(c(=O)[nH]1)C(c1cccc(Cl)c1Cl)CC(=O)N2 (stereo not drawn) | -5.68%
COCCCNC(NC(=O)c1ccc(OC)cc1)C(Cl)(Cl)Cl (stereo not drawn) | -5.56%
Cc1cccc(OCC(O)Cn2c(=N)n(CCN3CCOCC3)c3ccccc32)c1 (stereo not drawn) | 10.1%
COc1ccc(Cl)cc1NC(=O)C(C)N1CCc2ccccc21 (stereo not drawn) | 16.9%
COc1ccc(NC(=S)NCc2cccs2)c(OC)c1 | 53.3% (active)
CCN1CCCC1Cn1cnc2c([nH]c3cc(OC)ccc32)c1=O (stereo not drawn) | 10.5%
O=C(O)/C=C/c1cn(-c2ccccc2)nc1-c1cccs1 | -2.18%
COc1cc2[nH]c(=O)n(CCC(=O)NC3CCN(Cc4ccccc4)CC3)c(=O)c2cc1OC | -1.95%
CS(=O)(=O)c1sc2nc(-c3ccccc3)cc(-c3ccccc3)c2c1N | 3.87%
COc1ccc(-n2c(C)nc3c(cnn3-c3ccccc3)c2=O)cc1 | -7.18%
Cc1[nH]c2ccccc2c1C(=O)COC(=O)C(C)C | -4.11%
COc1ccc(NS(=O)(=O)c2cc(NC(=O)/C=C/c3cc(OC)c(OC)c(OC)c3)ccc2N2CCCCC2)cc1 | 61.7% (active)
COc1cccc(C(O)Cc2nc3ccccc3n2C)c1OC (stereo not drawn) | 9.44%
O=C(Cc1ccccc1)Nc1cccc(C(=O)N/N=C/c2ccco2)c1 | -0.83%
COc1ccccc1N(C)S(=O)(=O)c1ccc(C(=O)N2CCC(C(N)=O)CC2)cc1 | 3.34%
Cc1ccc(C(=O)OCC(=O)NCc2ccc3c(c2)OCO3)s1 | -5.96%
c1ccc(-n2nnnc2-c2cccnc2)cc1 | -7.89%
C=CCn1c2ccccc2c2nnc(SC(CC)C(=O)Nc3nc(C)c(C(=O)OCC)s3)nc21 (stereo not drawn) | 62.5% (active)

Compound | inhibition
C=CCn1c(=N)n(CC(O)COc2ccc(OC)cc2)c2ccccc21 (stereo not drawn) | 34.9%
CCc1cccc(NC(=O)CCNS(=O)(=O)c2cccc3nonc23)c1 | -7.76%
COc1ccc(CCNC(=O)CC2SC(=Nc3cc(C)cc(C)c3)NC2=O)cc1OC (stereo not drawn) | 1.72%
CCCCOc1ccc(CSC(=N)N)cc1[N+](=O)[O-] | 100% (active)
CCOCCCNCc1cc(Br)ccc1OCC | 13.3%
COc1ccc(CN2CCC(c3nc4ccc(Cl)cc4[nH]3)CC2)cc1 | 95.6% (active)
COc1ccc(/C=C/CN2CCCC(C(=O)c3cc(F)ccc3F)C2)cc1 (stereo not drawn) | 81.1% (active)
CCC(C)C(=O)Nc1cc([N+](=O)[O-])ccc1Cl (stereo not drawn) | 72.6% (active)
COCCNc1nc2nonc2nc1N(C)Cc1ccc(C)cc1 | 2.88%
Cc1ncc([N+](=O)[O-])n1CCOC(=O)c1ccc(Br)cc1 | 13.8%
COc1cccc(-n2c(=S)[nH]c3c(oc4ccccc43)c2=O)c1 | -1.14%
Cc1ccc(S(=O)(=O)N(CC(=O)NN=C2CCN(C)CC2)c2ccc(F)cc2)cc1 | -0.06%
CCc1cc2c(=O)c(-c3ccc(F)cc3)c(C(F)(F)F)oc2cc1OCC(=O)O | 0.79%
CC(C)OCCCNc1ncnc2c1[nH]c1ccc(F)cc12 | 36.3%
NC(=O)c1c(Nc2nc3c(F)cccc3s2)sc2c1CCCC2 | 0.33%
CC(C)(C)NC(=O)c1cccc(NC(=O)Cc2ccc(Br)cc2)c1 | 94.5% (active)
CCOC(=O)c1ccccc1NC(=S)N1CCC(C(N)=O)CC1 | 4.08%
O=C(NC1CCCCC1)C1CCCN(S(=O)(=O)c2cccs2)C1 (stereo not drawn) | -2.02%
CCN1CCN(C(C(=O)NC2CCCC2)c2cc3c(cc2[N+](=O)[O-])OCO3)CC1 (stereo not drawn) | -2.85%
COc1ccc(C(=O)Oc2cc(/C=N/NS(=O)(=O)c3ccc(C)cc3)ccc2OC)cc1 | 0.27%
O=C(CCCn1c(=O)c2sccc2n(CC(=O)NCC2CCCO2)c1=O)NCc1ccco1 (stereo not drawn) | -8.29%
O=[N+]([O-])c1ccc(Sc2n[nH]c(-c3ccco3)n2)nc1 | 4.36%
COc1ccc(NC(=S)Nc2ccccc2Cl)cn1 | 6.52%
COCCN(C(=O)CCC(=O)Nc1nccs1)C(C(=O)NC(C)(C)C)c1ccc(Cl)cc1 (stereo not drawn) | -1.47%
COC(=O)C1=C(N)Oc2c(oc(CO)cc2=O)C1c1c(F)cccc1Cl (stereo not drawn) | 10.5%

Compound | inhibition
COc1ccc(CCNC(=O)CCn2c(=O)c3ccccc3n(CC(=O)NCC3CCCO3)c2=O)cc1OC (stereo not drawn) | -3.03%
CCC(=O)N1c2ccccc2NC2=C(C(=O)CCC2)C1c1ccco1 (stereo not drawn) | 3.39%
COc1cc(/C=C/C(=O)OCC(=O)N2CCOCC2)ccc1OCC#N | -11.6%
CN1CCN(c2ccc(S(=O)(=O)Nc3ccccc3)cc2[N+](=O)[O-])CC1 | 63.2% (active)
Cc1oc2c(c1C(=O)N1CCOCC1)C(=O)c1ccccc1C2=O | 99.7% (active)
COc1ccc(-n2c(C)cc(C(=O)CN3C(=O)NC4(CCc5ccccc54)C3=O)c2C)cc1 (stereo not drawn) | 98.6% (active)
COCC(C)NC(=O)COc1nncc2ccccc12 (stereo not drawn) | 4.91%
O=C(CSc1nc(C2CC2)nc2ccccc12)Nc1ccc2c(c1)OCCO2 | 6.82%
CC1(C)C2CC=C(/C=N/NC(=O)C3CC3)C1C2 (stereo not drawn) | 99.3% (active)
N#CCSc1nc2ccccc2c(=O)n1-c1ccccc1 | 4.35%
Cc1cccc2c1N(CCOc1ccccc1)C(=O)C2=O | 4.82%
Cc1ccc2[nH]c3c(c2c1)CN(C(=O)CN1CCN(c2ccccc2)CC1)CC3 | 69.5% (active)
COc1ccc(NC(=O)CN2C(=O)CSC2=O)cc1 | -6.2%
CSc1ccc(S(=O)(=O)NC2CCCCC2)cc1 | -2.31%
O=C(O)c1ccc(NC(=O)c2cccs2)cc1 | -4.2%
O=C(COc1ccc(NC(=O)c2ccccc2[N+](=O)[O-])cc1)c1ccc(F)cc1 | -3.68%
CN1CCN(C(=O)N2c3ccccc3CCc3ccccc32)CC1 | -0.1%
Cc1ccc(NC(=O)c2ccn(C(=O)Nc3ccccc3)n2)c(C)c1 | -1.05%
COc1cc(-c2nnn(CC(=O)NCc3ccccc3)n2)cc(OC)c1OC | 16.3%
Clc1ccc(N/N=C/c2cccs2)nn1 | -2.51%
Fc1ccc(Cn2nnnc2C(c2cccs2)N2CCCCCC2)cc1 (stereo not drawn) | 5.18%
COCC1CCCN(Cc2nc(-c3ccc4c(c3)OCO4)no2)C1 (stereo not drawn) | 0.34%
C/C(=N/N1CCN(Cc2cccc3ccccc23)CC1)c1cccnc1 | 17.2%
CNC(=O)c1[nH]cnc1C(=O)N[C@@H](CC(C)C)C(=O)OCc1ccccc1 | 0.78%
CC(=O)C1=C(O)C(=O)N(c2cccnc2)C1c1ccc([N+](=O)[O-])cc1 (stereo not drawn) | -4.89%

Compound | inhibition
Cc1ccc2oc(=O)c3cnn(CC(=O)N(Cc4ccco4)C4CCCCC4)c3c2c1 | 22.1%
COc1cc(OC)c(/C=N/NC(=O)c2ccc([N+](=O)[O-])cc2)cc1Br | -7.92%
Cc1nnc(SCC(=O)N2CCc3ccccc3C2)s1 | -1.97%
O=C(NCc1ccccc1)C1=C[C@H](C2CC2)C[C@H](OCc2ccc(CO)cc2)O1 | 6.42%
COc1ccc(/C=C2\SC(=S)N(CC(=O)NNC(=O)c3ccncc3)C2=O)cc1 | -5.15%
C/C(=N/Nc1ccc(Cl)cc1)c1cnnc(-c2ccccc2)n1 | 2.35%
Cn1c(=O)n(C)c2cc(NS(=O)(=O)c3ccc(F)cc3)ccc21 | 4.59%
CCN(C(=O)COC(=O)c1cc(S(=O)(=O)N2CCc3ccccc32)ccc1OC)C1CCS(=O)(=O)C1 (stereo not drawn) | -4.24%
COc1ccc(NC(=O)c2cc3nc(-c4ccccc4)cc(C)n3n2)cc1OC | 19.4%
O=C(NCc1cccnc1)c1cccc(-c2cc3ccccc3oc2=O)c1 | 3.42%
CC(C)OC(=O)CN1C(=O)C(=O)c2ccccc21 | 88% (active)
O=C(Nc1ccc(-c2ccc3nncn3n2)cc1)C1CCCCC1 | -4.63%
CC(=O)C1=C(C)NC2=C(C(=O)CC(C)(C)C2)C1C (stereo not drawn) | -3.1%
COc1cccc(NC(=O)CS(=O)(=O)c2cn(CC(=O)N3CCOCC3)c3ccccc23)c1 | -7.03%
Cc1ccc(S(=O)(=O)NCCC(=O)Nc2ccc(C)c(Cl)c2)cc1C | 4.01%
N#Cc1cccc(Nc2c3c(nc4ccccc24)CCCC3)c1 | 86.9% (active)
O=C(c1ccc(S(=O)(=O)c2ccccc2)cc1)N1CCCCCC1 | 55.1% (active)
COc1cc(/C=N/NC(=O)c2ccccc2)ccc1OS(=O)(=O)c1ccccc1 | 1.2%
COc1ccc(C(C(=O)NC2CCCCC2)N(C(=O)CCl)c2ccccc2Cl)cc1 (stereo not drawn) | -1.95%
COc1ncnc2sc3c(c12)CCCC3 | -1.31%
Cc1ccc(NC(=O)c2ccc(Oc3ncccn3)cc2)cc1 | 7.15%
N=C(N)SCc1cccc2ccccc12 | 5.8%
COc1ccc(C2CC(c3ccc(C)cc3)Nc3nc(N)nn32)cc1 (stereo not drawn) | 3.08%
